From PubChem BioAssay
Vif-A3F inh = blocks the Vif interaction with APOBEC3F. HeLa A3F-eYFP + Vif (tagged APOBEC3F with the HIV-1 protein that degrades it), YFP fluorescence increase. Potency, µM (titrated, usually from 46.1 µM). actives 0.2% (n = 390,000); further: nearly all actives have a fitted effect of over 65% in size
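Fluorescence increase (Ex 488/Em 500-530) after overnight compound treatment at 37 deg C flags inhibition of Vif-driven A3F-eYFP loss in stable HeLa A3F-eYFP/Vif cells seeded overnight beforehand.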
SW480 rerep = inducers of DNA re-replication in SW480 colon cancer cells; SW480 DNA re-replication, Hoechst DNA content imaging, 48 h; AID 624297; Potency, µM (highest dose often 46.1 µM), actives largely listed as activators; actives 1.8% (n = 340,000); further: nearly all actives have a fitted effect of over 55% in size
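Hoechst fluorescence of nuclei (405 nm excitation, 500-530 nm emission) measured by plate-scanning imager after 48 hr compound exposure at 37 C; re-replication scored as increased number of nuclei with elevated intensity.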
IL1B secr inh = blocks inflammasome-driven IL-1 beta release | actives 4.7% (n = 360,000) | THP-1 LPS/ATP IL-1B secretion, AlphaLISA, 16 h; active compounds read low | activity change, % at 57.5 µM | AID 743279; in the data active means activity change below about -50%; inconclusive means mostly about -30% to -49%
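Secreted IL-1B measured by AlphaLISA bead assay after 16 h compound exposure of THP-1 cells; compounds (final up to 57.5 uM) added 1 h before LPS (250 ng/mL) and ATP (1.25 mM) stimulation; lower signal means less secretion.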
Giardia killer = kills Giardia lamblia | activity change, % at 7.66 µM, hits read low | AID 540267 | actives 0.15% (n = 340,000) | Giardia lamblia trophozoite viability; in the data active means activity change below about -80%; inconclusive means between about -30% and that limit;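 further: parasites exposed to compound for two days anaerobically before the ATP read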
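ATP-content bioluminescence gauges trophozoite survival. Cells (100/well) receive compound and incubate anaerobically for 48 hrs at 37 deg C; detection reagent follows for 15-30 min at room temperature.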
Vif-APOBEC3G blk = Vif-A3G binding inhibition; Q9HC16; HeLa A3G-eYFP + Vif (tagged APOBEC3G with the HIV-1 protein that degrades it), YFP fluorescence, overnight; Potency, µM (series often up to 46.1 µM), hits mostly inhibitors; actives 0.076% (n = 410,000); further: nearly all actives have a fitted effect of over 60% in size
Target sequence (Q9HC16 whole entry, looked up): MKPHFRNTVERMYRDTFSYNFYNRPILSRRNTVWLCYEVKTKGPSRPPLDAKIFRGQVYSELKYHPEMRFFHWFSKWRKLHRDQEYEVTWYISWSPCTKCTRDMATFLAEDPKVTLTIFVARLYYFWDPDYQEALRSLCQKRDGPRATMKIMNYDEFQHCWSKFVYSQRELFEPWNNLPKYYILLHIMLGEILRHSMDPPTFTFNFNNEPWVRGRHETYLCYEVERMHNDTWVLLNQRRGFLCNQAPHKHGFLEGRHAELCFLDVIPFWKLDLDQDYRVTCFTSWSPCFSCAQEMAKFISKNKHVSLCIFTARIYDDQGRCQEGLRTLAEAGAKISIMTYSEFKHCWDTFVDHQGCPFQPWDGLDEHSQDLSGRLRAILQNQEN
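Read-out is eYFP fluorescence (Ex 488/Em 500-530) from Vif-expressing HeLa A3G-eYFP cells; more signal means A3G escaped Vif-mediated degradation. Cells plated overnight, compound pinned in, incubated overnight at 37 deg C.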
MCF10A rerep = induces DNA re-replication in MCF 10a normal breast cells; MCF 10A DNA re-replication, Hoechst nuclear intensity, 48 h; Potency, µM (top dose mostly 46.1 µM), hits mostly activators; actives 2.9% (n = 350,000); AID 624296; further: nearly all actives have a fitted effect of over 50% in size
Numbers stand for hits; [ ] = dose if it differs, or a comment. Shown are actives, neighbours in structure and some others; about 6.9% of the full set was active somewhere. Unless noted, the call rests on the fitted dose curve; in most records, active means well fitted curve in the direction sought with a large enough effect; inconclusive means small, poorly fitted or top-dose-only effect, or another doubt; inactive means no such curve, though single readings can be large; an effect the other way counts as inactive or inconclusive.

What do the screens show for `COc1ccc(C(=O)/C=C/C(=O)N(Cc2ccccc2OC)C(C(=O)NC2CCCCC2)c2ccncc2)c(O)c1` (configuration not stated)?
Vif-A3F inh: inactive; SW480 rerep: inactive; IL1B secr inh: -78; Giardia killer: inactive; Vif-APOBEC3G blk: inactive; MCF10A rerep: inconclusive

Results for Cc1ccc(SCC(=O)Nc2nccs2)cc1 ?
Vif-A3F inh: inactive; SW480 rerep: inactive; IL1B secr inh: inactive; Giardia killer: inactive; Vif-APOBEC3G blk: inactive; MCF10A rerep: inactive

How did CCn1nc(C)c2c(-c3ccccc3)cc(=O)n(C(C)C(=O)Nc3ccc(OC)c(OC)c3)c21 (configuration not stated) do in these assays?
Vif-A3F inh: inactive; Vif-APOBEC3G blk: inactive

Results for Cc1ccc([N+](=O)[O-])cc1Nc1nc(N2CCOCC2)nc(N2CCOCC2)n1 ?
Vif-A3F inh: inactive; SW480 rerep: inactive; IL1B secr inh: inactive; Giardia killer: inactive; Vif-APOBEC3G blk: inactive; MCF10A rerep: inactive

How did Fc1ccc(-c2cc(-c3ccccc3)nc(-n3cccn3)n2)cc1 do in these assays?
Vif-A3F inh: inactive; SW480 rerep: inactive; Giardia killer: inactive; Vif-APOBEC3G blk: inactive; MCF10A rerep: 18.4µM

Results for CCc1cc2cccc(C)c2nc1SCC(=O)c1ccc(NC(C)=O)cc1 ?
Vif-A3F inh: inactive; SW480 rerep: inactive; IL1B secr inh: inactive; Giardia killer: inactive; Vif-APOBEC3G blk: inactive; MCF10A rerep: inactive

How did CCOC(=O)N1CCc2c(sc3c2c(=O)n(-c2ccc(Cl)cc2)c(=O)n3CC(=O)Nc2ccccc2)C1 do in these assays?
Vif-A3F inh: inactive; Vif-APOBEC3G blk: inactive

How did CCn1c(/C=C/N(C)c2ccccc2)[n+](CC)c2ccc(Cl)cc21 do in these assays?
Vif-A3F inh: inactive; SW480 rerep: inactive; IL1B secr inh: -97.5; Giardia killer: inactive; Vif-APOBEC3G blk: inactive; MCF10A rerep: inactive

How did c1csc(C2=Nn3c(nnc3-c3ccncc3)SC2)c1 do in these assays?
Vif-A3F inh: inactive; SW480 rerep: inconclusive; IL1B secr inh: -75; Giardia killer: inactive; Vif-APOBEC3G blk: inactive; MCF10A rerep: inactive

Results for O=C(CCN1C(=O)c2ccccc2C1=O)Oc1ccc2ccccc2c1 ?
Vif-A3F inh: inactive; SW480 rerep: inactive; IL1B secr inh: inactive; Giardia killer: inconclusive; Vif-APOBEC3G blk: inactive; MCF10A rerep: inactive

How did COc1cc(/C=C2/C(=N)N3C=CSC3=NC2=O)ccc1OCCCOc1ccccc1C do in these assays?
Vif-A3F inh: inactive; SW480 rerep: inactive; IL1B secr inh: inactive; Giardia killer: inactive; Vif-APOBEC3G blk: inactive; MCF10A rerep: inactive

How did COc1ccc2[nH]c(=O)c(C(c3nnnn3C(C)(C)C)N(Cc3ccco3)CC3CCCO3)cc2c1 (configuration not stated) do in these assays?
Vif-A3F inh: inactive; SW480 rerep: 7.3µM; IL1B secr inh: inactive; Giardia killer: inactive; Vif-APOBEC3G blk: inactive; MCF10A rerep: inactive

What do the screens show for `CNc1ccc(C=O)cc1I`?
Vif-APOBEC3G blk: inactive

Results for COc1ccccc1-c1c(C)nn2c(N3CCCCCC3)cc(C)nc12 ?
Vif-A3F inh: inactive; SW480 rerep: inactive; IL1B secr inh: -77; Giardia killer: inactive; Vif-APOBEC3G blk: inactive; MCF10A rerep: inconclusive

How did COCCOC(=O)C1=C(C)OC(N)=C(C#N)C1c1cc2cccc(C)c2nc1Cl (configuration not stated) do in these assays?
Vif-A3F inh: inconclusive; SW480 rerep: inactive; IL1B secr inh: inactive; Giardia killer: inactive; Vif-APOBEC3G blk: inactive; MCF10A rerep: 23µM

What do the screens show for `O=C1C=C(N(CCO)Cc2ccccc2)c2ccccc2C1=O`?
Vif-A3F inh: inactive; SW480 rerep: 15µM; IL1B secr inh: -98; Giardia killer: inactive; Vif-APOBEC3G blk: inactive; MCF10A rerep: 6.5µM

What do the screens show for `O=c1cc(-c2ccccc2)oc2ccc(O)cc12`?
Vif-A3F inh: inactive; SW480 rerep: inactive; IL1B secr inh: inactive; Giardia killer: inconclusive; Vif-APOBEC3G blk: inactive; MCF10A rerep: inactive

How did O=C(CSc1cccc[n+]1[O-])N1CCCCCC1 do in these assays?
Vif-A3F inh: inactive; SW480 rerep: inactive; IL1B secr inh: inactive; Giardia killer: inactive; Vif-APOBEC3G blk: inactive; MCF10A rerep: inactive

Results for COc1ccc(CN2C(=O)C(CC(C)C)Nc3ncnc(N4CCN(c5ccccn5)CC4)c32)cc1 (configuration not stated) ?
Vif-A3F inh: inactive; SW480 rerep: inconclusive; IL1B secr inh: -58; Giardia killer: inactive; Vif-APOBEC3G blk: inactive; MCF10A rerep: inactive

What do the screens show for `CCc1c(C)sc(NC(=O)c2cc(-c3cccc(Cl)c3)on2)c1C#N`?
Vif-A3F inh: inactive; Vif-APOBEC3G blk: inactive

How did COc1cccc2c1C(=O)C=C(C)C2=O do in these assays?
Vif-A3F inh: inconclusive; SW480 rerep: inconclusive; IL1B secr inh: -100; Giardia killer: inactive; Vif-APOBEC3G blk: inactive; MCF10A rerep: 23µM

Results for Cc1ccc(NS(=O)(=O)c2cc(C(=O)NCCSc3ccc(C)cc3)ccc2C)cc1 ?
Vif-A3F inh: inactive; SW480 rerep: inactive; IL1B secr inh: -52.9; Giardia killer: inactive; Vif-APOBEC3G blk: inactive; MCF10A rerep: inactive

How did COc1cc(NC(=O)CSc2nc(-c3ccc(C(C)C)cc3)no2)cc(OC)c1 do in these assays?
Vif-A3F inh: inactive; Vif-APOBEC3G blk: inactive

Results for COc1ccc2cc(CNc3ccc(C)cc3)c(=O)n(CC(=O)Nc3cccc(Cl)c3C)c2c1 ?
Vif-A3F inh: inactive; Vif-APOBEC3G blk: inactive

What do the screens show for `CCOc1cc(/C=C2\N=C(C)OC2=O)cc(Br)c1OCC(=O)OC`?
Vif-A3F inh: inactive; SW480 rerep: 12µM; IL1B secr inh: inactive; Giardia killer: inactive; Vif-APOBEC3G blk: inactive; MCF10A rerep: 9.2µM

Results for ON=C1c2ccccc2-c2ccc(Br)cc21 ?
Vif-A3F inh: inactive; SW480 rerep: inactive; IL1B secr inh: inactive; Giardia killer: inactive; Vif-APOBEC3G blk: inactive; MCF10A rerep: inconclusive

Results for COc1ccc(/C=C(\C#N)C(=O)N2CCOCC2)cc1Br ?
Vif-A3F inh: inactive; SW480 rerep: inactive; IL1B secr inh: -68; Giardia killer: inactive; Vif-APOBEC3G blk: inactive; MCF10A rerep: inactive

How did CCOc1cccc2sc(Nc3nc4ccc(NC(C)=O)cc4s3)nc12 do in these assays?
Vif-A3F inh: inactive; SW480 rerep: 4.1µM; IL1B secr inh: inconclusive; Giardia killer: inactive; Vif-APOBEC3G blk: inactive; MCF10A rerep: 3.7µM

Results for CCOc1ccc(OCC)c(NC(=O)c2cc(S(=O)(=O)N3CCCC3)cn2C)c1 ?
Vif-A3F inh: inactive; Vif-APOBEC3G blk: inactive

What do the screens show for `CCC(Oc1ccccc1)C(=O)Nc1ccc(OCc2cc(=O)n3ccc(C)cc3n2)cc1` (configuration not stated)?
Vif-A3F inh: inactive; Vif-APOBEC3G blk: inactive

How did CN(Cc1ccccc1C#N)S(=O)(=O)c1cccs1 do in these assays?
Vif-A3F inh: inactive; SW480 rerep: inactive; IL1B secr inh: inactive; Giardia killer: inactive; Vif-APOBEC3G blk: inactive; MCF10A rerep: inactive
